This is an account of results in PubChem BioAssay (NCI).

“And” between values parts separate entries of the source, which are not always exact repeats. Equal entries are not always repeated. About 83,000 compounds went through this panel and 20% of them were active in at least one assay; those are over-represented in the sample as a whole.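 Activity criterion: percent growth below 10, measured after cells in 96-well plates were exposed to a single compound concentration for 48 hours.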 Values without a mark were called inactive. The source made the active and inactive calls.

Among the test systems are NCI-H23 lung; NCI-H226 lung; NCI-H322M lung; HOP-62 NSCLC; NCI-H460 lung; HOP-92 NSCLC; NCI-H522 lung; A549/ATCC NSCLC; 786-0 renal; COLO 205 colon; DU-145 prostate; K-562 leukemia; MALME-3M melanoma; MDA-MB-231 breast; RXF 393 renal; SF-268 CNS; SF-295 CNS; SF-539 CNS; UACC-257 melanoma; M14 melanoma.
Test in all cases: NCI-60 one-dose screen, 48 h (100 = growth as untreated, 0 = no growth, -100 = all killed)
Holding throughout (settings): 10 µM unless noted

In the case of `COC(=O)c1c2c(c(C)[n+]([O-])c1C)C(=O)C(NCCN1CCOCC1)=CC2=O`, the growth was 59.7% in the assay on NCI-H23 lung; 103% in the assay with NCI-H226 lung; 72.5% in the assay with NCI-H322M lung; 101% in the assay with HOP-62 NSCLC; 55.4% in the assay on NCI-H460 lung; 146% with HOP-92 NSCLC. The growth was 87.5% in the assay on NCI-H522 lung; 91.3% in the assay with A549/ATCC NSCLC; 89.9% in the assay on 786-0 renal; 6.73% (active) in the assay with COLO 205 colon; 84.3% with DU-145 prostate; 75.6% in the assay with K-562 leukemia. For the same compound, the growth was -13.2% (active) in the assay with MALME-3M melanoma; 70.8% with MDA-MB-231 breast; 96.3% in the assay on RXF 393 renal; 79.3% with SF-268 CNS; 82.7% in the assay with SF-295 CNS; 89.5% in the assay on SF-539 CNS. In addition, the growth is 48.4% in the assay with UACC-257 melanoma and 62.9% in the assay on M14 melanoma.

Regarding `CCN(CC)/C([O-])=c1\cccc\c1=C1\N=C(c2ccccc2)N=C1[n+]1ccc(-c2ccccc2)cc1`, the growth in the assay on NCI-H23 lung is 103%; in the assay with NCI-H226 lung, 94.4%; in the assay with NCI-H322M lung it was 100%; in the assay on HOP-62 NSCLC it was 97.1%; with NCI-H460 lung, 103%; with HOP-92 NSCLC, 86.7%. Besides, the growth is 21% in the assay with NCI-H522 lung; 97.9% in the assay with A549/ATCC NSCLC; 94.2% in the assay on 786-0 renal; 108% in the assay with COLO 205 colon; 102% in the assay with DU-145 prostate; 96.7% in the assay with K-562 leukemia. Also, the growth in the assay with MALME-3M melanoma was 92.7%; with MDA-MB-231 breast, 100%; with RXF 393 renal it was 104%; in the assay with SF-268 CNS, 102%; with SF-295 CNS, 100%; in the assay with SF-539 CNS it was 89.1%. Further, the values for the growth in the assay on UACC-257 melanoma and in the assay on M14 melanoma were 92.9% and 89.6%, respectively.

Consider `CC12CCC(C(=O)CC1=O)C2(C)C` (stereo not given), for which the growth in the assay with NCI-H23 lung is 108% and 97.9%; in the assay on NCI-H226 lung, 95.8%; with NCI-H322M lung, 112% and 97.3%; in the assay on HOP-62 NSCLC, 110%; in the assay on NCI-H460 lung it was 104% and 114%; with HOP-92 NSCLC, 102% and 94.9%. The growth was 103% and 153% with NCI-H522 lung; 101% and 103% in the assay with A549/ATCC NSCLC; 104% and 96.6% in the assay with 786-0 renal; 114% and 110% in the assay on COLO 205 colon; 110% and 108% in the assay with DU-145 prostate; 102% and 84.9% with K-562 leukemia. The growth with MALME-3M melanoma was 105% and 87.4%; in the assay with MDA-MB-231 breast, 111% and 105%; in the assay on RXF 393 renal, 106%; in the assay with SF-268 CNS, 99.2% and 100%; in the assay on SF-295 CNS, 100%; in the assay with SF-539 CNS it was 107% and 112%. In addition, the growth with UACC-257 melanoma is 103% and 91.7%; with M14 melanoma it was 102% and 101%.

Turning to `COc1ccc2c(c1)CC[C@@H]1[C@@H]2CC[C@]2(C)C3C(=CCC4C(=O)N(c5ccccc5)C(=O)C43)C[C@@H]12` (stereo not given in full), the growth was 84.4% with NCI-H23 lung; 90.8% in the assay on NCI-H226 lung; 103% with NCI-H322M lung; 90.3% in the assay on HOP-62 NSCLC; 93.7% with NCI-H460 lung; 99.3% in the assay with HOP-92 NSCLC. In addition, the growth is 80.1% with NCI-H522 lung; 92.3% in the assay with A549/ATCC NSCLC; 87.7% with 786-0 renal; 94.4% in the assay with COLO 205 colon; 114% in the assay on DU-145 prostate; 76.9% in the assay with K-562 leukemia. The growth with MALME-3M melanoma is 96.1%; in the assay on MDA-MB-231 breast, 86.6%; in the assay with RXF 393 renal, 93.7%; with SF-268 CNS, 94.1%; in the assay on SF-295 CNS, 96.4%; in the assay on SF-539 CNS, 96.7%. For the same compound, the growth was 86.1% with UACC-257 melanoma and 89.4% with M14 melanoma.

Take `O=C(CC1(O)C(=O)Nc2ccc(Br)cc21)c1ccc(Cl)cc1` (stereo not given): the growth with NCI-H23 lung was 96.8%; in the assay on NCI-H226 lung, 80.1%; with NCI-H322M lung, 105%; in the assay on HOP-62 NSCLC, 88.7%; with NCI-H460 lung, 106%; in the assay on HOP-92 NSCLC, 86.1%. In addition, the growth is 81% in the assay on NCI-H522 lung; 90.5% in the assay on A549/ATCC NSCLC; 114% in the assay with 786-0 renal; 109% with COLO 205 colon; 107% in the assay on DU-145 prostate; 98.2% in the assay with K-562 leukemia. For the same compound, the growth was 103% with MALME-3M melanoma; 98.8% in the assay with MDA-MB-231 breast; 96.4% with RXF 393 renal; 97.5% with SF-268 CNS; 106% with SF-295 CNS; 108% in the assay on SF-539 CNS. Besides, the figures for the growth in the assay on UACC-257 melanoma and in the assay on M14 melanoma were 88.1% and 99.3%, respectively.

With `CCN(CC)CC#CCOC(=O)[C@]1(C)CCC[C@]2(C)c3ccc(C(C)C)cc3CC[C@@H]12`, the growth in the assay on NCI-H23 lung was 70.8%; in the assay on NCI-H226 lung it was 82.5%; with NCI-H322M lung, 93.7%; with HOP-62 NSCLC, 96.2%; with NCI-H460 lung it was 97.9%; in the assay with HOP-92 NSCLC, 76.7%. The growth in the assay on NCI-H522 lung is 80.6%; with A549/ATCC NSCLC, 87.5%; in the assay with 786-0 renal, 81.2%; in the assay with COLO 205 colon, 80.2%; in the assay on DU-145 prostate it was 91.9%; with K-562 leukemia, 63.4%. The growth in the assay with MALME-3M melanoma was 77.2%; in the assay with MDA-MB-231 breast it was 101%; in the assay on RXF 393 renal it was 74.5%; in the assay with SF-268 CNS, 96.3%; with SF-295 CNS, 92.8%; with SF-539 CNS, 79.6%. Besides, the growth is 86.2% in the assay with UACC-257 melanoma and 87% in the assay with M14 melanoma.

For `CNC(=O)c1cc(Oc2ccc3nc(NC(=O)Nc4ccc(C(F)(F)F)cc4)sc3c2)ccn1`, the growth with NCI-H23 lung was 63.4%; in the assay with NCI-H226 lung, 85.6%; in the assay on NCI-H322M lung, 80.5%; in the assay with HOP-62 NSCLC, 67.4%; in the assay on NCI-H460 lung, 33.4%; in the assay with HOP-92 NSCLC, 74.4%. Besides, the growth in the assay on NCI-H522 lung was 42.4%; in the assay with A549/ATCC NSCLC, 1.79% (active); in the assay on 786-0 renal, 35.4%; in the assay on COLO 205 colon it was 58.7%; in the assay on DU-145 prostate, 48.9%; with K-562 leukemia, 76.3%. Besides, the growth in the assay with MALME-3M melanoma is 20.8%; with MDA-MB-231 breast, 63.5%; with RXF 393 renal, 85.5%; in the assay with SF-268 CNS, 65%; in the assay with SF-295 CNS, 63.2%; with SF-539 CNS it was 82.2%. The growth in the assay with UACC-257 melanoma was 86.7%; with M14 melanoma it was 35.8%.
